Results reported in PubChem BioAssay (NCATS).
Records with an inconclusive call do not appear. Activity calls are given as the source filed them. Calls come from the whole dose curve; as a rule, active = well fitted inhibition curve with a large enough effect; inconclusive = small, poorly fitted or top-dose-only effect; inactive = flat fitted curve, though single readings scatter. Residues, ends and D or L forms follow the SMILES beside them.

biological target: Ubiquitin carboxyl-terminal hydrolase 1 (Homo sapiens) (UniProt O94782); experiment: Inhibitors of USP1/UAF1: Pilot qHTS (AID 504865); conditions: purified USP1/UAF1, Ub-rhodamine cleavage fluorescence; series mostly up to 114 µM; activity change, negative = inhibition: at the top concentration; note: nearly all actives have a fitted effect of over 35% in size;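 for activity change, negative = inhibition: rhodamine fluorescence freed from ubiquitin-rhodamine substrate followed over time; top concentration of the series differs between compounds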
Excerpt: Deubiquitinating enzymes (DUBs) are a class of enzymes that can cleave isopeptide bond formed between the C-terminal carboxylate of ubiquitin and a lysine side-chain amino group on the target protein. Among them, ubiquitin specific proteases (USPs) constitute the largest DUB family. Human USPs are emerging as promising targets for pharmacological intervention because of their connection to a number of human diseases, including prostate, colon and breast cancer (1, 2), pediatric acute lymphoblastic leukemia (3), and familial cylindromatosis (4). The advantage of inhibiting USPs lies in the potential specificity of therapeutic intervention that can lead to better efficacy and reduce nonspecific side effects.
In a collaboration between the University of Delaware and the NIH Chemical Genomics Center, a high-throughput screen assay was developed to screen for USP1/UAF1 inhibitors. This miniaturized assay has a fluorescent read-out and is used to screen the NIH Molecular Libraries Small Molecule Repository (MLSMR) in order to identify a small molecule that inhibits USP1.
NIH Chemical Genomics Center [NCGC]
NIH Molecular Libraries Probe Centers Network [MLPCN]
Assay Submitter (PI): Zhihao Zhuang, University of Delaware
1. Priolo, C., et al. (2006) The isopeptidase USP2a protects human prostate cancer from apoptosis. Cancer Res 66, 8625-8632
2. Popov, N., et al. (2007) The ubiquitin-specific protease USP28 is required for MYC stability. Nat Cell Biol 9, 765-774
3. De Pitta, C., et al. (2005) A leukemia-enriched cDNA microarray platform identifies new transcripts with relevance to the biology of pediatric acute lymphoblastic leukemia. Haematologica 90, 890-898
4. Kovalenko, A., et al. (2003) The tumour suppressor CYLD negatively regulates NF-kappaB signalling by deubiquitination. Nature 424, 801-805
3 microliters of reagents (buffer in columns 3 and 4 as negative control and 1nM USP1/UAF1 complex in columns 1, 2, and 5-48) are dispensed into Greiner black solid bottom 1536-well assay plates. Compounds are then transferred via Kalypsys pin tool equipped with 1536-pin array (10nl slotted pins, V&P Scientific, San Diego, CA). Following an incubation step of 15 min at room temperature, 1ul of Ub-Rho substrate (150nM final concentration) is added to initiate the reaction. The plates are immediately centrifuged at 1000 rpm for 15 seconds, and subsequently transferred to a ViewLux high-throughput CCD imager (PerkinElmer) wherein kinetic measurements of fluorescence are acquired using 480 nm excitation/540 nm emission filter set (6 reads every 60 seconds, see Table 1). All reagents are diluted in an assay buffer consisting of 50mM HEPES (pH 7.8), 0.5mM EDTA, 0.1 mg/ml BSA, 1mM TCEP, and 0.01% Tween-20.
% is set by controls: 0 for no effect and ±100 for the full control effect; potency is the fitted concentration of half-maximal effect.

Ubiquitin carboxyl-terminal hydrolase 1 (Homo sapiens), sequence (O94782 whole entry, looked up): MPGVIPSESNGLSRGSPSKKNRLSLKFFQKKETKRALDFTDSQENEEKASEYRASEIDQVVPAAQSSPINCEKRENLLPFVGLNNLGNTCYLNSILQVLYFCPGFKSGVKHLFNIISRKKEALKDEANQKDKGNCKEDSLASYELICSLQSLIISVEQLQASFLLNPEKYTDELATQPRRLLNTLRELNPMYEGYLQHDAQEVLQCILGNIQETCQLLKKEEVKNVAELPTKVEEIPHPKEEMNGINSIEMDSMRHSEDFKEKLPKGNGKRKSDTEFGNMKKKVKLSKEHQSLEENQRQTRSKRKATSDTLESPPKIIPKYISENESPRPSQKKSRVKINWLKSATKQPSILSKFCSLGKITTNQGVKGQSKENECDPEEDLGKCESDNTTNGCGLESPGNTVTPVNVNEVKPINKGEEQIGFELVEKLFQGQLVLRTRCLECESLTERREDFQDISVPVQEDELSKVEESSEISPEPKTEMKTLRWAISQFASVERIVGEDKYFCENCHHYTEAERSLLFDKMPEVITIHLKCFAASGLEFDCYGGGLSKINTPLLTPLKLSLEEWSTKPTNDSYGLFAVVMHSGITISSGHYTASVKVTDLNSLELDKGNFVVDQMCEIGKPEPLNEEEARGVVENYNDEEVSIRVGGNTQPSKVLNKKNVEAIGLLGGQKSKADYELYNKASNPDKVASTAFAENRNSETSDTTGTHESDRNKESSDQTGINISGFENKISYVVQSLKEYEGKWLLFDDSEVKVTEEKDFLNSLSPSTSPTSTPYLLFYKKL

Row | SMILES | activity change, negative = inhibition | Potency
1 | CCN(Cc1ccncc1)C(=O)[C@@H](CO)c1ccccc1 | -11.6% [at 54.9 µM] (inactive) | 
2 | NCCOB(c1ccccc1)c1ccccc1 |  | inactive
3 | S=C(Nc1ccccc1)Nc1nccs1 | -5.83% (inactive) | 
4 | CCOC(=O)[C@H](N)/C=C(\C)CP(=O)(O)O | -12.7% (inactive) | 
5 | O=C(O)c1nc2cc(Cl)c(Cl)cc2[nH]c1=O | -9.86% (inactive) | 
6 | CC[C@]1(O)C[C@@H]2CN(CCc3c([nH]c4ccccc34)[C@](C(=O)OC)(c3cc4c(cc3OC)N(C)[C@H]3[C@](O)(C(=O)OC)[C@@H](C(=O)OC)[C@@]5(CC)C=CCN6CC[C@@]43[C@@H]65)C2)C1 | -5.27% (inactive) | 
7 | CC(=O)NCC(=O)N[C@H](CCC(=O)O)C(=O)O (HELM PEPTIDE1{[ac].G.[dE]}$$$$V2.0) | -11.7% (inactive) | 
8 | NC1(C(=O)O)CC(C(=O)O)C1 (stereo not given) | -4.67% (inactive) | 
9 | CC(C)(O)c1ccccc1CC[C@H](SCC1(CC(=O)O)CC1)c1cccc(/C=C/c2ccc3ccc(Cl)cc3n2)c1 |  | 39.8 µM (active)
10 | C=C[C@H](N)CCC(=O)O | 4.07% [at 54.9 µM] (inactive) | 
11 | N[C@@H](C(=O)O)c1ccc(C(=O)O)c(C(=O)O)c1 |  | inactive
12 | N[C@H]1CCN(O)C1=O | -5.82% (inactive) | 
13 | CCCCN1CCC[C@@H]1CNC(=O)c1cc(C#N)c2ccccc2c1OC | 6.43% (inactive) | 
14 | Cc1c(C2CCN(CCc3ccccc3)CC2)noc1-c1ccc(Cl)cc1 | -11.9% (inactive) | 
15 | N[C@@]1(C(=O)O)CN[C@H](C(=O)O)C1 | 4.78% (inactive) | 
16 | NCCCCNS(=O)(=O)c1ccc2c(Cl)cccc2c1 | -13% (inactive) | 
17 | CCOc1nc2cccc(C(=O)OC(C)OC(=O)OC3CCCCC3)c2n1Cc1ccc(-c2ccccc2-c2nn[nH]n2)cc1 (stereo not given) |  | 22.4 µM (active)
18 | CCCn1c(=O)c2[nH]c(-c3ccccc3)nc2n(CCC)c1=O | -2.77% (inactive) | 
19 | NC(N)=NCCC[C@@H](N)C(=O)O | -2.77% (inactive) | 
20 | O=C(O)/C=C1\CCCc2ccccc2[C@H]1O | 6.52% (inactive) | 

Row | SMILES | activity change, negative = inhibition | Potency
21 | CCNCCCNCCCNCCCNCC | -7.27% (inactive) | 
22 | CCCCCCCCCC(=O)O[C@H](CC(=O)O)C[N+](C)(C)C | 0.17% (inactive) | 
23 | N[C@@H](Cn1ccc(=O)n(Cc2ccccc2C(=O)O)c1=O)C(=O)O | 10% (inactive) | 
24 | Cc1c[nH]c(=O)n(CCCN2CCN(c3ccccc3OCC(F)(F)F)CC2)c1=O | -0.431% (inactive) | 
25 | N[C@H](Cc1cnc[nH]1)C(=O)O | -6.96% (inactive) | 
26 | C[N+](C)(C)CCCCCNCC12CC3CC(CC(C3)C1)C2 | -9.15% (inactive) | 
27 | CC(C)=CCC/C(C)=C/CC/C(C)=C/CC/C(C)=C/CO | -9.88% (inactive) | 
28 | O=C(c1ccc2c(c1)OCO2)N1CCCCC1 | -7.27% (inactive) | 
29 | N[C@@H](C(=O)O)c1ccc(P(=O)(O)O)cc1 | -5.29% (inactive) | 
30 | Nc1ncnc2c1c(I)cn2C1OC(CO)C(O)C1O (stereo not given) | -8.86% (inactive) | 
31 | Fc1ccc([C@H]2CCNC[C@H]2COc2ccc3c(c2)OCO3)cc1 | -2.02% (inactive) | 
32 | CN1Cc2c(C(=O)OC(C)(C)C)ncn2-c2ccsc2C1=O | 1.37% (inactive) | 
33 | CN(C)CCCSc1ccccc1NC(=O)/C=C\c1ccccc1 | -7.47% (inactive) | 
34 | O=C(c1ccc(F)cc1)C1CCN(CCCCc2ccccc2)CC1 | -10.2% (inactive) | 
35 | CC[C@]1(c2ncc[nH]2)Cc2ccccc2O1 | -7.9% (inactive) | 
36 | CCN(CC)c1ncnc2c1ncn2[C@@H]1O[C@@H](COP(=O)(O)OP(=O)(O)C(Br)(Br)P(=O)(O)O)[C@H](O)[C@H]1O | -5.22% (inactive) | 
37 | N[C@@H](CSS(=O)(=O)O)C(=O)O |  | 39.8 µM (active)
38 | Cc1nc2c(O)cccc2c(=O)[nH]1 | -8.34% (inactive) | 
39 | CC(=O)O[C@H](CC(=O)O)C[N+](C)(C)C | 6.52% (inactive) | 
40 | CC#CCOC(=O)C1=CCCN(C)C1 | -11.4% (inactive) | 
